Source: PubChem BioAssay
TTR transcr act: TTR transcription activators in neuroblastoma reporter cells, primary screen, cell-based, luminescence, SH-SY5Y, TTR promoter Gaussia luciferase; AID 1117267, 2014; 92,000 compounds, 1.3% hits; activation, % at 16.7 µM; 100% = recombinant luciferase protein wells;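 active means activation above the mean of all tested compounds plus 3 SD, cut at about 9.5% in these data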;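 further: cells exposed to compounds for one day before reading; 0% = median of all test compound wells on the plate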
TTR inh HuH7: TTR promoter reporter inhibitors in hepatoma cells, counter-screen for TTR transcription activator project, cell-based, luminescence, HuH7 hepatoma. shares compounds with TTR transcr act. HuH7 TTR promoter-Gaussia luciferase reporter. inhibition, % at 16.7 µM. 1,100 compounds, 4% hits. AID 1117279, 2014;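 active means average inhibition above the solvent-only control wells' mean plus 3 SD, cut at about 15% in these data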;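 further: 0% = cells with DMSO only and 100% = cells with inhibitor control FD; inhibitors lower well luminescence so higher value means more inhibition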
TTR up confirm: TTR transcription activators, retest, confirmation, cell-based, luminescence, SH-SY5Y, triplicate; shares compounds with TTR transcr act; SHSY5Y TTR promoter Gaussia luciferase; 100% = purified Lucia enzyme wells, no cells; activation, % at 16.7 µM; 1,100 tested, under 10 active; AID 1117280, 2014;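 active means mean activation above a set limit taken from the earlier primary screen, cut at about 11% in these data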;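 further: 0% = DMSO-treated cells and 100% = recombinant Lucia luciferase without cells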
The depositor's hits bear a star. The full list was thinned out, with hits kept by preference.

SMILES | TTR transcr act | others
Cc1sc2ncnc(SCC(=O)Nc3ccc(S(=O)(=O)N4CCOCC4)cc3)c2c1C | -5
COc1ccc(Cn2cc(COC(=O)N3CCOCC3)nn2)cc1 | 5
Cc1cc2c(NC(=O)CCCC(=O)O)cccc2nn1 | 10* | TTR inh HuH7=-11;TTR up confirm=-1
Cc1ccccc1-c1cc(C(=O)NCc2ccco2)n(CC2CC(c3cccnc3)=NO2)n1 (centres undefined) | 3
COc1ccc(OC)c(NC(=O)O[C@@H]2CC[C@@]34CCCN3C(=O)CCC[C@H]4C2)c1 | 1
COc1ccc(NC(=O)c2cc(C)cc(C)c2)cc1[N+](=O)[O-] | 19* | TTR inh HuH7=-8;TTR up confirm=1
Cc1cc(Br)c(OCc2ccc(C(=O)N/N=C3\CC4CC=CC34)cc2)c(Br)c1 (centres undefined) | -1
CCOC(=O)[C@]12CCCC=C1N(Cc1ccc(OC)cc1)C(=O)[C@@H]2CC(=O)N1CCSCC1 | -1
Cc1cccc(C)c1NC(=O)CN(C)C(=O)c1cc(S(=O)(=O)N(C)C)ccc1N1CCCC1 | 2
CC(C)(C)C(=O)NNC(=O)c1cc(C(C)(C)C)nn1Cc1ccccc1 | 0
COc1cc(OC)cc(C(=O)Nc2ccccc2N2CCOCC2)c1 | -1
Cn1c2ccccc2c(=O)c2c(=O)n(Cc3cccc4ccccc34)cnc21 | 2
CNCCCNC(=O)c1ccc(/C=N/O)nc1 | -1
COc1cccc(/C=N/NC(=O)c2cc(C34CC5CC(CC(C5)C3)C4)[nH]n2)c1 | 17* | TTR inh HuH7=-12;TTR up confirm=0
COC(=O)C(CCCN1C(=O)c2ccccc2C1=O)(NC(C)=O)c1nnn(C)n1 (centres undefined) | -1
Cc1noc(C)c1S(=O)(=O)NC(=O)C1(C)CCN1C(=O)C1(c2ccc(Cl)cc2)CC1 (centres undefined) | 1
CC(=O)c1cccc(NC(=O)CN(c2ccccc2)S(C)(=O)=O)c1 | 12* | TTR inh HuH7=-4;TTR up confirm=1
COC(=O)[C@@]12CCCCC=C1N(CCc1ccc(Cl)cc1)C(=O)[C@H]2CC(=O)NCc1cccc(C(F)(F)F)c1 | -1
CC1=C(C(=O)Nc2ccc(C(=O)NCCCN3CCCCC3C)cc2)SCCO1 (centres undefined) | 2
CC(C)=CCN1CCN(Cc2ccoc2)CC1CCO (centres undefined) | -2
O=C(NCC1CCCO1)c1ccc2c(=O)n(-c3ccc(F)cc3)c(=S)[nH]c2c1 (centres undefined) | 12* | TTR inh HuH7=-11;TTR up confirm=-1
COCc1cc(C)nc2sc(C(=O)Nc3ccccc3C)c(N)c12 | 2
CC1CCN(C(=O)CSc2nnc(-c3cccs3)o2)CC1 | -1
Cc1cc(C)cc(OCC(=O)Nc2ccc(-n3cnnn3)cc2)c1 | -2
CC(C)(C)c1ccc(/C=C(\C#N)C(=O)Nc2ccccn2)cc1 | -2
SMILES | TTR transcr act | others
COc1cccc(C(=O)N2[C@H](COCc3ccccc3)C=CS2(=O)=O)c1 | 0
CC(=O)c1cccc(NC(=O)c2ccc3c(c2)OCO3)c1 | -2
CCC(c1nnc(SCC(=O)Nc2ccc(C(N)=O)cc2)n1Cc1ccccc1)N(C)C (centres undefined) | 0
O=C(COC(=O)c1cc(Br)ccc1O)NNC(=O)c1ccc([N+](=O)[O-])cc1 | -2
CCOC(=O)c1[nH]c2ccccc2c1NC(=O)NC(C)C | 1
Cc1ccccc1OCC(=O)NNC(=O)CCc1ccccc1 | 10* | TTR inh HuH7=-10;TTR up confirm=0
CCOC(=O)N1CCN(c2cc(N(C)CCO)c([N+](=O)[O-])c3nonc23)CC1 | -1
Cc1sc2ncnc(Nc3ccccc3)c2c1C | 15* | TTR inh HuH7=-8;TTR up confirm=0
Cc1nc(-c2ccncc2)nc(NCCNc2ccc(C(F)(F)F)cn2)c1Cl | -1
Cc1ccccc1SCC(=O)OCC(=O)NCCNC(=O)COC(=O)CSc1ccccc1C | -1
COC(=O)[C@]12C[C@H](CC(=O)NCCCCc3ccccc3)C(=O)N(Cc3ccco3)C1=C[C@H](C1CCCC1)O[C@@H]2C | 2
CCCCn1nc(C(=O)Oc2ccc3c(C)cc(=O)oc3c2)c2ccccc2c1=O | -3
COCCCNC(=O)C[C@H]1C[C@@]2(C(=O)OC)C(=C[C@H](C(C)C)O[C@@H]2C2CC2)N(Cc2ccc(Cl)cc2Cl)C1=O | -1
CC(C)S(=O)(=O)NC(=O)C1(C)CCN1C(=O)Cc1ccccc1Cl (centres undefined) | 3
C[C@H](CO)N1C[C@H](C)[C@H](CN(C)S(=O)(=O)c2cccs2)OCc2cnnn2CCCC1=O | -1
COc1ccc(OC)c(NC(=O)C2CC2c2ccccc2)c1 (centres undefined) | -2
Nc1nnnn1CC(=O)N/N=C/c1cccs1 | 36* | TTR inh HuH7=-8;TTR up confirm=1
c1ccc(-c2nc3c(ccc4ccccc43)[nH]2)nc1 | -4
C=CCC[C@@H](Cc1ccc(F)cc1)C(=O)OC[C@@H]1CCCN1C(=O)[C@H](CC=C)CC(=O)N[C@H](CO)Cc1ccccc1 | 17* | TTR inh HuH7=0;TTR up confirm=-2
CN(CC(=O)N1CCCCCC1)S(=O)(=O)c1ccc(Br)cc1 | 20* | TTR inh HuH7=-18;TTR up confirm=0
CCCCNC(=O)C1(C)CCC(=O)N1CC(F)(F)F (centres undefined) | 0
COc1ccc(Cc2c(-c3ccc(OC)c(OC)c3)nc3cc(C)c(Br)c(C)n23)c(C)c1 | 3
